Experimental data from PubChem BioAssay AID1159580 (chemical genetic matrix, 2015).
The campaign covered roughly 5,500 compounds. About 2,000 (36%) were called active. About 18% were inconclusive and are not listed. No stated cut-off is given here; in the data, active means normalized growth mostly below about 0.91 (no sharp cut-off); inconclusive means no clear call, values can overlap the other calls; inactive means mostly above about 0.92. Some of the results follow.

Test: chemical genetic growth profiling, strain panel (AID 1159580);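 further: tested at 20 µM; growth read once vehicle control cultures reached saturation at 30 °C; 1 = growth at the plate median or of vehicle wells; lower values mean less growth of the strain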
Conditions: growth OD

Measured: normalized growth

C[C@]12CCC3c4ccc(O)cc4CCC3C1CC[C@@H]2OC(=O)CCC1CCCC1 (stereo not given in full)
inactive: S. cerevisiae deletion strains, locus YJR075W, strain HOC1, hits give low values 0.988 | S. cerevisiae deletion strains, locus YKL009W, strain mrt4, hits give low values 0.986 | S. cerevisiae deletion strains, locus YKL068W, hits give low values 0.991 | S. cerevisiae deletion strains, locus YKL085W, strain MDH1 (second series), hits give low values 0.998 | S. cerevisiae deletion strains, locus YKL085W, strain MDH1, hits give low values 0.998 | S. cerevisiae deletion strains, locus YKL160W, strain elf1, hits give low values 1.03 | S. cerevisiae deletion strains, locus YKL190W, strain CNB1, hits give low values 0.992 | S. cerevisiae deletion strains, locus YKR001C, strain vps1, hits give low values 0.973 | S. cerevisiae deletion strains, locus YKR026C, strain gcn3, hits give low values 1.01 | S. cerevisiae deletion strains, locus YKR091W, strain srl3, hits give low values 1.02 | S. cerevisiae deletion strains, locus YLL001W, strain dnm1, hits give low values 1.03 | S. cerevisiae deletion strains, locus YLL026W, hits give low values 1.01 | S. cerevisiae deletion strains, locus YLL041C, strain sdh2, hits give low values 1 | S. cerevisiae deletion strains, locus YLR027C, strain aat2, hits give low values 0.995 | S. cerevisiae deletion strains, locus YLR039C, strain RIC1, hits give low values 0.984 | S. cerevisiae deletion strains, locus YLR058C, strain SHM2, hits give low values 0.991 | S. cerevisiae deletion strains, locus YLR102C, strain apc9, hits give low values 1.01 | S. cerevisiae deletion strains, locus YLR113W, strain HOG1, hits give low values 1.06 | S. cerevisiae deletion strains, locus YLR221C, strain rsa3, hits give low values 1.02 | S. cerevisiae deletion strains, locus YLR258W, strain gsy2, hits give low values 1.01 | S. cerevisiae deletion strains, locus YLR262C, strain YPT6 (second series), hits give low values 1.02 | S. cerevisiae deletion strains, locus YLR262C, strain YPT6, hits give low values 0.897 | S. cerevisiae deletion strains, locus YLR268W, strain sec22, hits give low values 0.993 | S. cerevisiae deletion strains, locus YLR320W, strain mms22, hits give low values 1.03 | S. cerevisiae deletion strains, locus YLR330W, strain CHS5, hits give low values 0.984 | S. cerevisiae deletion strains, locus YLR342W, strain FKS1 (second series), hits give low values 1 | S. cerevisiae deletion strains, locus YLR342W, strain FKS1, hits give low values 1.01 | S. cerevisiae deletion strains, locus YLR357W, strain rsc2, hits give low values 1.03 | S. cerevisiae deletion strains, locus YLR370C, strain arc18, hits give low values 1.02 | S. cerevisiae deletion strains, locus YLR371W, strain rom2, hits give low values 1.03 | S. cerevisiae deletion strains, locus YLR384C, strain iki3, hits give low values 1 | S. cerevisiae deletion strains, locus YLR418C, strain cdc73, hits give low values 1.03 | S. cerevisiae deletion strains, locus YML016C, strain PPZ1, hits give low values 0.988 | S. cerevisiae deletion strains, locus YML032C, strain rad52, hits give low values 0.986 | S. cerevisiae deletion strains, locus YML120C, strain ndi1, hits give low values 1.03 | S. cerevisiae deletion strains, locus YML124C, strain tub3, hits give low values 0.991 | S. cerevisiae deletion strains, locus YMR058W, strain fet3, hits give low values 1.01 | S. cerevisiae deletion strains, locus YMR078C, strain ctf18, hits give low values 1.01 | S. cerevisiae deletion strains, locus YMR125W, strain sto1, hits give low values 1.02 | S. cerevisiae deletion strains, locus YMR129W, hits give low values 1.02 | S. cerevisiae deletion strains, locus YMR205C, strain PFK2, hits give low values 1.01 | S. cerevisiae deletion strains, locus YMR223W, strain ubp8, hits give low values 1.04 | S. cerevisiae deletion strains, locus YMR231W, strain pep5, hits give low values 1 | S. cerevisiae deletion strains, locus YMR307W, strain GAS1, hits give low values 0.998 | S. cerevisiae deletion strains, locus YNL067W, strain RPL9B, hits give low values 0.988 | S. cerevisiae deletion strains, locus YNL071W, strain lat1, hits give low values 1.01 | S. cerevisiae deletion strains, locus YNL128W, strain TEP1, hits give low values 0.976 | S. cerevisiae deletion strains, locus YNL183C, strain NPR1, hits give low values 0.982 | S. cerevisiae deletion strains, locus YNL209W, strain ssb2, hits give low values 1.01 | S. cerevisiae deletion strains, locus YNL233W, strain BNI4, hits give low values 0.993 | S. cerevisiae deletion strains, locus YNL248C, strain rpa49, hits give low values 1.02 | S. cerevisiae deletion strains, locus YNL250W, strain rad50, hits give low values 1.01 | S. cerevisiae deletion strains, locus YNL271C, strain bni1, hits give low values 0.999 | S. cerevisiae deletion strains, locus YNL298W, strain CLA4, hits give low values 0.999 | S. cerevisiae deletion strains, locus YNL307C, strain MCK1, hits give low values 0.996 | S. cerevisiae deletion strains, locus YNL322C, strain KRE1 (second series), hits give low values 1.04 | S. cerevisiae deletion strains, locus YNL322C, strain KRE1, hits give low values 0.998 | S. cerevisiae deletion strains, locus YNR049C, strain mso1, hits give low values 1.03 | S. cerevisiae deletion strains, locus YNR052C, strain pop2, hits give low values 1.01 | S. cerevisiae deletion strains, locus YOL006C, strain TOP1, hits give low values 0.976 | S. cerevisiae deletion strains, locus YOL012C, strain htz1 1.23 | S. cerevisiae deletion strains, locus YOL147C, strain pex11, hits give low values 1.01 | S. cerevisiae deletion strains, locus YOR001W, strain rrp6, hits give low values 0.995 | S. cerevisiae deletion strains, locus YOR061W, strain CKA2, hits give low values 0.969 | S. cerevisiae deletion strains, locus YOR069W, strain VPS5, hits give low values 0.994 | S. cerevisiae deletion strains, locus YOR070C, strain gyp1, hits give low values 1.02 | S. cerevisiae deletion strains, locus YOR080W, strain dia2, hits give low values 0.998 | S. cerevisiae deletion strains, locus YOR083W, strain WHI5, hits give low values 1.05 | S. cerevisiae deletion strains, locus YOR106W, strain vam3, hits give low values 1.04 | S. cerevisiae deletion strains, locus YOR136W, strain idh2, hits give low values 0.991 | S. cerevisiae deletion strains, locus YOR144C, strain elg1, hits give low values 0.992 | S. cerevisiae deletion strains, locus YOR184W, strain ser1, hits give low values 0.99 | S. cerevisiae deletion strains, locus YOR231W, strain MKK1, hits give low values 1.07 | S. cerevisiae deletion strains, locus YOR265W, strain rbl2, hits give low values 1.01 | S. cerevisiae deletion strains, locus YOR270C, strain vph1, hits give low values 1.06 | S. cerevisiae deletion strains, locus YOR290C, strain snf2, hits give low values 0.986 | S. cerevisiae deletion strains, locus YOR316C, strain cot1, hits give low values 0.989 | S. cerevisiae deletion strains, locus YPL051W, strain arl3, hits give low values 1.01 | S. cerevisiae deletion strains, locus YPL055C, strain LGE1, hits give low values 0.994 | S. cerevisiae deletion strains, locus YPL078C, strain atp4, hits give low values 1.04 | S. cerevisiae deletion strains, locus YPL106C, strain sse1, hits give low values 1.05 | S. cerevisiae deletion strains, locus YPL240C, strain hsp82, hits give low values 0.996 | S. cerevisiae deletion strains, locus YPL241C, strain CIN2, hits give low values 0.979 | S. cerevisiae deletion strains, locus YPL256C, strain CLN2, hits give low values 1.03 | S. cerevisiae deletion strains, locus YPR119W, strain clb2, hits give low values 1 | S. cerevisiae deletion strains, locus YPR141C, strain kar3, hits give low values 0.996 | S. cerevisiae deletion strains, locus YPR163C, strain tif3, hits give low values 1 | S. cerevisiae deletion strains, locus YPR167C, strain met16, hits give low values 0.997 | S. cerevisiae deletion strains, strain wtn01, hits give low values 1.01 | S. cerevisiae strains, strain wild type, hits give low values 0.973
